Out of some 53,000 sequences screened, about 3,700 (7%) were called active.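 Rule for the calls: active = gene knockdowns whose robust z-score for IL-1 alpha signal is at least 2 or at most -2, so actives lie on both sides; inactive = the rest.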 Many of the other results were omitted from the sample, so actives are more common in it than they were.

A short description of this assay: Components of the Cytosolic LPS Sensing Pathway: Gene Identification via Genome-wide siRNA Screen.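 Note: robust z of the log signal after scaling to non-targeting control siRNA wells of the plate.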 To be noted: RAW264.7 macrophages, IL-1a HTRF, actives lie on both sides, screened at 100 nM (by protocol), cells primed 5 h with Pam3CSK4 first. In short, it runs like this:
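Knockdown: 100 nM siRNA, 48h, RAW264.7. Stimulation: Pam3CSK4 5 h, then LipidA via TransIT-TKO 24 h. Output: supernatant IL-1a HTRF, negative-control-normalized, log robust z-score; viability by CellTiter-Glo.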
(Time-resolved FRET reads energy transfer from a long-lived donor to a nearby acceptor.)
As to CCUGUGUCAAUCCUGUGCATT against Ifitm7, the z-score was 0.0113 (inactive).

GGAAAAUCAACAGCAUCAATT against Olfr661: the z-score is -0.642 (inactive).

For the sequence GGAGGACUGGGAAGAUCAUTT against Aqp5, the z-score was 0.152 (inactive).

GGUUUUUCUAACUUUGGUCTT against Cdcp2: the z-score was -0.0176 (inactive).

Take GCCUAGUUCUUUAUGCUAUTT against Golga4: the z-score is 4.37 (active).

GGGAUAACACUCCUGUUUUTT against F630111L10Rik: the z-score is -1.06 (inactive).

For GGUUAUGGUUUUGUUGACUTT against Rbms1, the z-score is -0.606 (inactive).

Take GGUUGUUCUUAACAUAACCTT against Ginm1: the z-score is 0.0306 (inactive).

As for GGAUGGAACAUAUGAUUAGTT against Vmn1r234, the z-score is 0.653 (inactive).

With GGAUUAUCCUGGCUUGUUGTT against Rdh12, the z-score is -0.962 (inactive).

Take AGCAGAAAAAGGAAGGCCATT against Xlr3c: the z-score was 0.733 (inactive).

With GGAGCAAGGCUACAUUUUUTT against Itih3, the z-score was 1.36 (inactive).

In the case of CCUCAAUGAAGACCCAUUATT against Kif1b, the z-score was -1.35 (inactive).

For GCCUCACAGAUUGAUAAUATT against Akt3, the z-score is -1.23 (inactive).

As to GGACUGACUGGCUUCAUUGTT against Atl2, the z-score was -2.52 (active).

For the sequence GGAAGACUUGGCUACACAATT against Rab40c, the z-score is -1.04 (inactive).

With CCAAUAAGUGACCUUUUUUTT against Tmprss11b, the z-score was -0.989 (inactive).

Take GGCAGACAAGUUGUUAAAATT against Nusap1: the z-score is -0.913 (inactive).

For the sequence GGAAUUUGUCAGGUUCCAATT against Grik4, the z-score was 0.859 (inactive).

In the case of CGGAUCUUGUCAAUAACCATT against Angptl1, the z-score is 0.295 (inactive).

Turning to GGUCAUGGUCUGAGAUUCUTT against Txnl4a, the z-score was -2.34 (active).

Turning to GGAAUUUUGCCAGCAAAUGTT against Edaradd, the z-score is 0.624 (inactive).

With GCAUCAAAUAGUGGUACCUTT against Lsm14a, the z-score is -0.209 (inactive).

In the case of GGCGGACAGAAAUUAUAGATT against Tnpo3, the z-score is 3.19 (active).

Turning to GGGUGGAGAAAUUUUAAUGTT against Dse, the z-score was -0.22 (inactive).

With “GGACACCAUCAAUUGAUUATT against Wdr27”, the z-score was -0.127 (inactive).

As to GCUUCUGUAAAUCCCAUAUTT against Olfr26, the z-score was -0.0814 (inactive).

For GGAAAAACGAUACUUGAUUTT against Gria3, the z-score was -0.751 (inactive).

For GCCAGUUGUGACAAAACUATT against Abca1, the z-score is -1.22 (inactive).
